{"source": "PubChem BioAssay (NCI)", "note": "The panel holds about 83,000 compounds, 20% with a hit somewhere; the sample as a whole holds those more often.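 The endpoint reported here, percent growth, reads 100 for growth as untreated, 0 for no net growth and -100 for all cells dead.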 A number with no mark means an inactive call. Calls of active or inactive are those of the source. How the source made its calls: active means growth percent below 10; inactive means the rest."}
{"system": "MDA-MB-468 breast", "experiment": "NCI-60 one-dose screen, 48 h (100 = growth as untreated, 0 = no growth, -100 = all killed)", "settings": "10 µM unless noted"}
{"smiles": "[Cl][Ru].c1ccc(-c2cccc(-c3ccccn3)n2)nc1.c1ccc(-c2ccnc3c2ccc2c(-c4ccccc4)ccnc23)cc1", "growth": "-21.4% (active)"}
{"smiles": "O=C1C2=C(CCN(Cc3ccccc3)C2)N2CCN=C2N1Cc1ccc(C(F)(F)F)cc1", "growth": "8.96% (active)"}
{"smiles": "COc1ccc(-c2nnc(COc3ccc(NC(=O)Nc4cccc(C(F)(F)F)c4)cc3F)o2)cc1", "growth": "46.1%"}
{"smiles": "Oc1ccccc1-c1nnc(Cn2c(Cc3cccc4ccccc34)nc3ccccc32)o1", "growth": "105%"}
{"smiles": "Cn1cc(-c2nonc2-c2c[nH]c3ccccc23)c2ccccc21", "growth": "-4.56% (active)"}
{"smiles": "O=C1CCC(C(=O)NN(c2ccccc2)c2ccccc2)N1", "note": "(centres undefined)", "growth": "94.5%"}
{"smiles": "O=C(CCN1CCCC1)Nc1ccc2c(Nc3ccc(F)cc3)c3ccccc3nc2c1", "growth": "-66.6% (active)"}
{"smiles": "CCN(CC)CCCOCCCNc1cc(OC)cc2cccnc12", "growth": "-6.79% (active)"}
{"smiles": "CCN(CC)CCOc1ccc(C(=C(C)Cc2ccc(OC)cc2)c2ccc(OCCN(CC)CC)cc2)cc1", "growth": "-25.4% (active)"}
{"smiles": "CC(C)c1cccc(C#N)c1", "growth": "99.4%"}
{"smiles": "COc1ccc(-c2nc(SCC(=O)Nc3nc(-c4ccccc4)cs3)[nH]c(=O)c2C#N)cc1", "growth": "84.2%"}
{"smiles": "C[C@@H]1CC[C@@H]2[C@@H]1[C@H](OC(=O)/C=C/c1ccccc1)[C@]1(C3CCCCC3)C[C@@H](OC(=O)CO)[C@@]2(C)O1", "growth": "74.1%"}
{"smiles": "Cc1cccc(C)c1-c1cc(Cc2ccc(Cl)cc2)c(=O)[nH]n1", "growth": "96.9%"}
{"smiles": "CNCc1cccc2c1OCCCCCCC(C)(O)CC(C)(C)S(=O)(=O)c1ccc(cc1)-c1cnc(N)c(n1)C(=O)N2", "note": "(centres undefined)", "growth": "-54.1% (active)"}
